Measurements: PubChem BioAssay (Tox21)
Results filed as inconclusive are left out. The source made the active and inactive calls. The call rests on the fitted dose curve; in most records, active means well fitted curve in the direction sought with a large enough effect in the repeat runs; inconclusive means weak or mixed curves; inactive means no such curve, though single readings can be large; an effect the other way counts as inactive or inconclusive.

How the values were obtained:
[1] = A CellTox Green Cytotoxicity Assay to monitor cytotoxicity in HEK293 cells - 40 hour (AID 1224871); further: nearly all actives have a fitted effect of over 45% in size
In short: (§1)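 Cells (HEK293, 600/well) and dye reagent are dispensed together. After 5 h at 37 C, 23 nL compound is pinned in. Plates stay at 37 C for 40 h with fluorescence read at 0h, 8h, 16h, 24h, 32h and 40h.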

[2] = qHTS RealTime-Glo MT Cell Viability Assay in HEK293 cells - 16 hour (AID 1224872); further: top concentration of the series differs between compounds; nearly all actives have a fitted effect of over 50% in size
In short: (§2)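 Cells + reagent dispensed (600 cells/well, HEK293) → 5 h at 37 C/5% CO2 → 23 nL compound in DMSO pinned → 40 h at 37 C → luminescence read at 0, 8, 16, 24, 32, 40 h.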

[3] = qHTS RealTime-Glo MT Cell Viability Assay in HepG2 cells - 8 hour (AID 1224873); further: nearly all actives have a fitted effect of over 55% in size
In short: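 HepG2 cells (600/well) mixed with RealTime-Glo MT reagent, settled 5 h at 37 C/5% CO2 before compound addition. Nonlytic NanoLuc luminescence from viable-cell prosubstrate reduction read repeatedly during 40 h treatment at 37 C.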

[4] = qHTS RealTime-Glo MT Cell Viability Assay in HEK293 cells - 40 hour (AID 1224874); details: RealTime-Glo luminescence; max response: stronger effect = lower value; further: nearly all actives have a fitted effect of over 50% in size
In short: (§3)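 Real-time viability in HEK293: signal arises when living cells convert a prosubstrate for NanoLuc in the medium, so luminescence tracks viable cell number. Compound (23 nL, DMSO) added 5 h post-seeding; kinetic reads at 0–40 h, 37 C.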

[5] = A CellTox Green Cytotoxicity Assay to monitor cytotoxicity in HEK293 cells - 24 hour (AID 1224875); further: series mostly up to about 77 µM; nearly all actives have a fitted effect of over 45% in size
In short: as §1

[6] = A CellTox Green Cytotoxicity Assay to monitor cytotoxicity in HepG2 cells - 16 hour (AID 1224876); further: nearly all actives have a fitted effect of over 45% in size
In short: (§4)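 Cells and non-lytic dye reagent are dispensed together (600 HepG2 cells/well) and incubated 5 h before DMSO compound transfer. Kinetic fluorescence is then recorded in the same wells during 40 h at 37 C.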

[7] = qHTS RealTime-Glo MT Cell Viability Assay in HepG2 cells - 32 hour (AID 1224877); further: nearly all actives have a fitted effect of over 55% in size
In short: (§5)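 Real-time, nonlytic viability: 600 HepG2 cells/well mixed with NanoLuc enzyme plus prosubstrate; 5 h settle, compound (DMSO) added by pintool; luminescence monitored over 40 h at 37 C.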

[8] = A CellTox Green Cytotoxicity Assay to monitor cytotoxicity in HepG2 cells - 24 hour (AID 1224878); further: nearly all actives have a fitted effect of over 45% in size
In short: as §4

[9] = A CellTox Green Cytotoxicity Assay to monitor cytotoxicity in HepG2 cells - 40 hour (AID 1224879); further: nearly all actives have a fitted effect of over 40% in size
In short: as §4

[10] = qHTS RealTime-Glo MT Cell Viability Assay in HEK293 cells - 0 hour (AID 1224880)
In short: as §3

[11] = A CellTox Green Cytotoxicity Assay to monitor cytotoxicity in HEK293 cells - 32 hour (AID 1224881); further: nearly all actives have a fitted effect of over 40% in size
In short: as §1

[12] = A CellTox Green Cytotoxicity Assay to monitor cytotoxicity in HepG2 cells - 0 hour (AID 1224882); further: nearly all actives have a fitted effect of over 35% in size
In short: as §4

[13] = A CellTox Green Cytotoxicity Assay to monitor cytotoxicity in HepG2 cells - 32 hour (AID 1224883); further: nearly all actives have a fitted effect of over 50% in size
In short: as §4

[14] = A CellTox Green Cytotoxicity Assay to monitor cytotoxicity in HEK293 cells - 8 hour (AID 1224884); further: nearly all actives have a fitted effect of over 35% in size
In short: as §1

[15] = qHTS RealTime-Glo MT Cell Viability Assay in HepG2 cells - 16 hour (AID 1224885); further: nearly all actives have a fitted effect of over 50% in size
In short: as §5

[16] = qHTS RealTime-Glo MT Cell Viability Assay in HEK293 cells - 24 hour (AID 1224886)
In short: as §2

[17] = qHTS RealTime-Glo MT Cell Viability Assay in HEK293 cells - 8 hour (AID 1224887)
In short: as §3

[18] = A CellTox Green Cytotoxicity Assay to monitor cytotoxicity in HEK293 cells - 16 hour (AID 1224888); further: nearly all actives have a fitted effect of over 35% in size
In short: as §1

[19] = qHTS RealTime-Glo MT Cell Viability Assay in HepG2 cells - 0 hour (AID 1224889); further: nearly all actives have a fitted effect of over 50% in size
In short: as §5

[20] = A CellTox Green Cytotoxicity Assay to monitor cytotoxicity in HepG2 cells - 8 hour (AID 1224890); further: nearly all actives have a fitted effect of over 45% in size
In short: as §4
On the % scale 0 is the no-effect control and ±100 the full control effect.

C[C@@H](N)C(=O)O
inactive: Potency [1] | Potency [2] | outcome [3] | max response [4] 1.04% | Potency [5] | Potency [6] | Potency [7] | Potency [8] | Potency [9] | outcome [10] | Potency [11] | Potency [12] | Potency [13] | Potency [14] | outcome [15] | Potency [16] | Potency [17] | Potency [18] | Potency [19] | Potency [20]

CC(C)NC[C@@H](O)COc1cccc2ccccc12
inactive: Potency [1] | Potency [2] | outcome [3] | max response [4] -27.3% | Potency [5] | Potency [6] | Potency [7] | Potency [8] | Potency [9] | outcome [10] | Potency [11] | Potency [12] | Potency [13] | Potency [14] | outcome [15] | Potency [16] | Potency [17] | Potency [18] | Potency [19] | Potency [20]

Cc1ccc([N+](=O)[O-])cc1Cl
inactive: Potency [1] | Potency [2] | outcome [3] | max response [4] 0.878% | Potency [5] | Potency [6] | Potency [7] | Potency [8] | Potency [9] | outcome [10] | Potency [11] | Potency [12] | Potency [13] | Potency [14] | outcome [15] | Potency [16] | Potency [17] | Potency [18] | Potency [19] | Potency [20]

CCC(=O)O[C@]1(C(=O)SCF)[C@H](C)C[C@H]2[C@@H]3C[C@H](F)C4=CC(=O)C=C[C@]4(C)[C@@]3(F)[C@@H](O)C[C@@]21C
inactive: Potency [1] | Potency [2] | outcome [3] | max response [4] 2.57% | Potency [5] | Potency [6] | Potency [7] | Potency [8] | Potency [9] | outcome [10] | Potency [11] | Potency [12] | Potency [13] | Potency [14] | outcome [15] | Potency [16] | Potency [17] | Potency [18] | Potency [19] | Potency [20]

ClC(Cl)Cl
inactive: Potency [1] | Potency [2] | outcome [3] | max response [4] 6.53% | Potency [5] | Potency [6] | Potency [7] | Potency [8] | Potency [9] | outcome [10] | Potency [11] | Potency [12] | Potency [13] | Potency [14] | outcome [15] | Potency [16] | Potency [17] | Potency [18] | Potency [19] | Potency [20]

COC(=O)/C=C(/C)N
inactive: Potency [1] | Potency [2] | outcome [3] | max response [4] 5.09% | Potency [5] | Potency [6] | Potency [7] | Potency [8] | Potency [9] | outcome [10] | Potency [11] | Potency [12] | Potency [13] | Potency [14] | outcome [15] | Potency [16] | Potency [17] | Potency [19] | Potency [20]

NC1=NCC2c3ccccc3Cc3ccccc3N12 (stereo unspecified)
inactive: Potency [1] | Potency [2] | outcome [3] | max response [4] -13.1% | Potency [5] | Potency [6] | Potency [7] | Potency [8] | Potency [9] | outcome [10] | Potency [11] | Potency [12] | Potency [13] | Potency [14] | Potency [16] | Potency [17] | Potency [18] | Potency [19] | Potency [20]

CN1CCN(c2c(F)cc3c(=O)c(C(=O)O)cn4c3c2SCC4)CC1
inactive: Potency [1] | Potency [2] | outcome [3] | max response [4] 6.23% | Potency [5] | Potency [6] | Potency [7] | Potency [8] | Potency [9] | outcome [10] | Potency [11] | Potency [12] | Potency [13] | Potency [14] | outcome [15] | Potency [16] | Potency [17] | Potency [18] | Potency [19] | Potency [20]

COc1ccc(S(=O)(=O)Nc2nnc(CC(C)C)s2)cc1
inactive: Potency [1] | Potency [2] | outcome [3] | max response [4] 6.93% | Potency [5] | Potency [6] | Potency [7] | Potency [8] | Potency [9] | outcome [10] | Potency [11] | Potency [12] | Potency [13] | Potency [14] | Potency [16] | Potency [17] | Potency [18] | Potency [19]

O=C(Cl)c1cccc([N+](=O)[O-])c1
inactive: Potency [1] | Potency [2] | outcome [3] | max response [4] 3.57% | Potency [5] | Potency [6] | Potency [7] | Potency [8] | Potency [9] | outcome [10] | Potency [11] | Potency [12] | Potency [13] | outcome [15] | Potency [16] | Potency [17] | Potency [18] | Potency [19] | Potency [20]

OC[C@H]1O[C@@H](O[C@H]2[C@H](O)[C@@H](O)[C@H](O)O[C@@H]2CO)[C@H](O)[C@@H](O)[C@H]1O
inactive: Potency [1] | Potency [2] | outcome [3] | max response [4] 0.3% | Potency [5] | Potency [6] | Potency [7] | Potency [8] | Potency [9] | outcome [10] | Potency [11] | Potency [12] | Potency [13] | outcome [15] | Potency [16] | Potency [17] | Potency [18] | Potency [19] | Potency [20]

CC(C)C1=CC2=CC[C@@H]3[C@](C)(CCC[C@@]3(C)C(=O)O)[C@H]2CC1
inactive: Potency [1] | Potency [2] | outcome [3] | max response [4] 3.7% | Potency [5] | Potency [6] | Potency [7] | Potency [8] | Potency [9] | outcome [10] | Potency [11] | Potency [12] | Potency [13] | outcome [15] | Potency [16] | Potency [17] | Potency [18] | Potency [19] | Potency [20]

CCOC(=O)[C@H](CCc1ccccc1)N[C@@H](C)C(=O)N1Cc2cc(OC)c(OC)cc2C[C@H]1C(=O)O
inactive: Potency [1] | Potency [2] | outcome [3] | max response [4] 3.96% | Potency [5] | Potency [6] | Potency [7] | Potency [8] | outcome [10] | Potency [11] | Potency [12] | Potency [13] | Potency [14] | outcome [15] | Potency [16] | Potency [17] | Potency [18] | Potency [19] | Potency [20]

CC(C)CC(=O)OCc1ccccc1
inactive: Potency [1] | Potency [2] | outcome [3] | max response [4] 3.51% | Potency [5] | Potency [6] | Potency [7] | Potency [8] | outcome [10] | Potency [11] | Potency [12] | Potency [13] | Potency [14] | outcome [15] | Potency [16] | Potency [17] | Potency [18] | Potency [19] | Potency [20]
